# Laboratory results reported in ChEMBL document CHEMBL1201862, “PubChem BioAssay data set” (2004).
# The campaign covered roughly 400,000 compounds. About 2,100 (0.53%) were called active. Inconclusive results (about 14%) are left out. No rule for the calls is given here. The full list was thinned out, with actives kept by preference.
# Molecular target: Ataxin-2 (Homo sapiens) (UniProt Q99700)
# Assay: qHTS for Inhibitors of ATXN expression.
# Type: functional
# Ataxin-2 (Homo sapiens), sequence (Q99700 whole entry): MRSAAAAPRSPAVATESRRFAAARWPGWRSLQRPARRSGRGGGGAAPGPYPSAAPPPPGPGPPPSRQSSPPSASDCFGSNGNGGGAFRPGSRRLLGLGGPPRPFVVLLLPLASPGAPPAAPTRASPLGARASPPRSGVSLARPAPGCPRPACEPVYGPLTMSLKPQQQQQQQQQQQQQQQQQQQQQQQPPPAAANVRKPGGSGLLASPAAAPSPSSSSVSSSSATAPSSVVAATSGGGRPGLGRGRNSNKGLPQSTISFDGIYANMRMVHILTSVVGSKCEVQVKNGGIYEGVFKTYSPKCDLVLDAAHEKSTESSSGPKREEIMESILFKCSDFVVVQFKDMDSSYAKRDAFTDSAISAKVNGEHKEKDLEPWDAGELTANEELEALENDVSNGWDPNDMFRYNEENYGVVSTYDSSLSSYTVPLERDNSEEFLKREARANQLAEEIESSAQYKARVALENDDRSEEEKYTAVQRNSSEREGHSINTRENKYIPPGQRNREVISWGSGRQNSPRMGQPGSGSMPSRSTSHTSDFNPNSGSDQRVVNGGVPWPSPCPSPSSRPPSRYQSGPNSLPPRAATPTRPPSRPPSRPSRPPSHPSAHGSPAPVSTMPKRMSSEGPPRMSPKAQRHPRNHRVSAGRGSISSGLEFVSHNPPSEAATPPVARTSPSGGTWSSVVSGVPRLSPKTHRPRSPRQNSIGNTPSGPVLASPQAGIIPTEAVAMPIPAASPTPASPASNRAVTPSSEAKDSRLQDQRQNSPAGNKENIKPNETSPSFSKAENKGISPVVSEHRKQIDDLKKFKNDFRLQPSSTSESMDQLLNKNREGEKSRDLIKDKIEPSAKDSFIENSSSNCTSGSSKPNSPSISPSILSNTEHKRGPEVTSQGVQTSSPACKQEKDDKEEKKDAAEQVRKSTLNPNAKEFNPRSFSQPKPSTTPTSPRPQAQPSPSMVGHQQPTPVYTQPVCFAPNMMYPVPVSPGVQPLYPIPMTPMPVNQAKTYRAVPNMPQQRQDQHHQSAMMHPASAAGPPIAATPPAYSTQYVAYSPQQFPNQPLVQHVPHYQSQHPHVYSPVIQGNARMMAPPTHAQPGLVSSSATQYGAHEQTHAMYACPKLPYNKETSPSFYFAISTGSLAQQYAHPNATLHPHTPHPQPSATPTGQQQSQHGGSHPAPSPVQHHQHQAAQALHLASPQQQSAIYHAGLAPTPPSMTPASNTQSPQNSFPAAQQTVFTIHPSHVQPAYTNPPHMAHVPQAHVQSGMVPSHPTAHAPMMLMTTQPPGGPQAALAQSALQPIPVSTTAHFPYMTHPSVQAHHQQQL
row,SMILES,Potency
1,O=C(Cc1ccc(Br)cc1)N(Cc1ccccc1)c1ccccn1,inactive
2,O=C(CCCN1C(=O)c2cccnc2C1=O)Nc1ccccc1F,inactive
3,Cc1ccc2oc(Nc3nc(C)c(C)c(C)n3)nc2c1,inactive
4,C/C(=N/NC(=O)c1sc(NS(=O)(=O)c2ccc(C)cc2)nc1C)c1sc(N)nc1C,inactive
5,O=C1C=CC(c2c[nH]c3ccccc23)CC1 (centres undefined),35.5 µM (active)
6,O=C(Nc1cccc(-c2nc3ncccc3o2)c1)c1sc2ccccc2c1Cl,17.8 µM (active)
7,CCN(CC)S(=O)(=O)c1cc(NC(=O)C2CC(=O)N(Cc3ccccc3)C2)ccc1Cl (centres undefined),inactive
8,Cc1ccc(C(=O)N2CCN(Cc3ccc4c(c3)OCO4)CC2)cc1S(=O)(=O)N1CCOCC1,inactive
9,COc1ccc(-c2cc3ccc(O)c(CN4CCCC(C)C4)c3oc2=O)cc1OC (centres undefined),inactive
10,Cc1c(N(C)S(=O)(=O)c2cc(C(=O)NCC3CCCO3)ccc2Cl)c(=O)n(-c2ccccc2)n1C (centres undefined),inactive
11,Nc1ccc2nc(-c3ccccc3)c(-c3ccccc3)nc2c1,inactive
12,COCCCN=C(S)Nc1ccc2nc(N3CCOCC3)cc(C)c2c1,inactive
13,Nc1c(C(=O)Nc2cccc(Cl)c2Cl)sc2nc(-c3cccnc3)ccc12,inactive
14,COc1ccc(/N=c2\oc3c(OC)cccc3cc2C(=O)NCc2ccco2)c(OC)c1,22.4 µM (active)
15,O=C(C=Cc1cccnc1)c1ccccc1,39.8 µM (active)
16,O=C(NCC1CCCCC1)c1ccc(Cl)c(S(=O)(=O)N2CCOCC2)c1,inactive
17,CCOc1ccc(C2=CC(c3ccccc3)n3ncnc3N2)cc1 (centres undefined),inactive
18,COc1ccc2[nH]c(CN3CCN(CCC(C)C)C(CCO)C3)c(C)c2c1 (centres undefined),inactive
19,CCOC(=O)c1c(NC(=O)c2ccccc2Cl)sc2c1CCc1ccccc1-2,inactive
20,Oc1ccc(C23CC4CC(CC(C4)C2)C3)cc1O,39.8 µM (active)
21,Clc1ccc2oc(-c3ccccc3)cc(=NCCCN3CCOCC3)c2c1,inactive
22,CCc1cccc(NC(=O)CCS(=O)(=O)c2ccc(Br)cc2)c1,inactive
23,COc1ccccc1[C@@H]1C(c2cccc(C)c2)=NN(c2ccccc2)[C@H]1C(=O)N1CCOC1=O,inactive
24,CCS(=O)(=O)N1CCC(NC(=O)C(Cc2ccc(OC)c(OC)c2)NC(C)=O)CC1 (centres undefined),inactive
25,Cc1ccc2nc(N3CC(C)OC(C)C3)nc(-c3ccccc3)c2c1 (centres undefined),inactive
26,COCCCn1/c(=N/C(C)=O)c(C#N)cc2c(=O)n3cccc(C)c3nc21,inactive

row,SMILES,Potency
1,O=C(CNC(=O)c1ccccc1Br)N/N=C/c1ccccc1O,inactive
2,COc1cccc(-n2cnnc2S)c1,inactive
3,COc1cc2c(cc1OC)C(c1ccccc1Cl)N(C)CC2 (centres undefined),inactive
4,Cc1ccc(Sc2c([N+](=O)[O-])c(=O)n(C)c3ccccc23)cc1,28.2 µM (active)
5,CCOC(=O)c1ccc(N2C(=O)c3[nH]nc(-c4ccc(OC)cc4)c3C2c2cccc(O)c2)cc1 (centres undefined),31.6 µM (active)
6,COC(=O)C1=CN(CCCN2CCCC2=O)C=C(C(=O)OC)C1c1ccccc1C(F)(F)F,inactive
7,COC(=O)c1c(C)nc2nonc2c1N,inactive
8,NNc1nc(-c2ccccc2)c2ccccc2n1,inactive
9,CS(=O)(=O)c1nc(-c2ccccc2)cc(-c2ccccc2)c1C#N,31.6 µM (active)
10,COC(=O)CC1C(=O)NCCN1C(=O)CSc1nc2ccccc2c(=O)n1CC(C)C (centres undefined),inactive
11,O=c1[nH]c(=O)c2nc3c4ccccc4c4ccccc4c3nc2[nH]1,inactive
12,CCCCCn1/c(=N/C(C)=O)c(C#N)cc2c(=O)n3ccccc3nc21,inactive
13,CCCn1c(=N)c(C(=O)NCc2cccnc2)cc2c(=O)n3cc(C)ccc3nc21,inactive
14,Cn1c(N)c(C(=O)N/N=C/c2ccccc2)sc1=S,inactive
15,COc1ccc(C(=O)/C=C/C(=O)N(CC(=O)NC2CCCCC2)Cc2ccccc2OC)c(O)c1,26.7 µM (active)
16,CCOC(=O)N1CCN(S(=O)(=O)c2ccc3c4c(cccc24)C(=O)N3)CC1,inactive
17,c1cc2cc(CNc3nc(NCC4CC4)nc4ccsc34)ccc2o1,25.1 µM (active)
18,Cc1ccc(OCC(=O)Nc2ccc(CN3CCOCC3)cc2)cc1C,inactive
19,C=CC[C@@H](CC(=O)N[C@@H](CO)Cc1ccccc1)C(=O)N[C@H](COC(=O)[C@H](CC=C)CC(=O)OC(C)(C)C)Cc1c[nH]c2ccccc12,28.2 µM (active)
20,COc1cccc2c1C(=O)c1c(O)c3c(c(O)c1C2=O)C[C@](O)(C(=O)CO)C[C@H]3O[C@@H]1C[C@H](N)[C@H](O)[C@H](C)O1,0.794 µM (active)
21,CC[C@H](C)/C=C/C1=CC2=C(Cl)C(=O)[C@@]3(C)OC(=O)C(C(=O)[C@H](C)[C@@H](C)O)=C3C2=CO1,11.9 µM (active)
22,CCCC(=O)Nc1nc2c(s1)COc1ccccc1-2,inactive
23,Cc1nc2nc(-c3cccs3)cn2nc1C,inactive
24,Nc1c(C(=O)NCC2CCCO2)c2nc3ccccc3nc2n1-c1ccccc1 (centres undefined),inactive
25,Cc1ccc(NN2C(=O)C=C(c3ccc(Cl)cc3)C2=O)cc1,28.2 µM (active)
26,O=C(NC1CCCC1)C(c1ccc(Cl)cc1)N(Cc1ccc(F)cc1)C(=O)CCl (centres undefined),39.8 µM (active)

row,SMILES,Potency
1,COc1cccc(CN=C(S)Nc2cc(C)ccc2C)c1,inactive
2,CC12CCC(C(=O)N(CC3CO3)C1=O)C2(C)C (centres undefined),inactive
3,CCc1cc2c(-c3ccccc3)cc(=O)oc2cc1OC(=O)c1cccs1,inactive
4,COc1ccc(-c2sc(C(=O)c3ccc(Cl)cc3Cl)cc2CC(=O)O)cc1,inactive
5,O=C(N/N=C/c1ccc(-c2ccc([N+](=O)[O-])cc2)o1)c1cccnc1,inactive
6,CC(C)(C)c1ccc(C(=O)NCCn2c(N)c(C#N)c3nc4ccccc4nc32)cc1,inactive
7,COc1ccc(NC(=O)c2sc3nc(C)c(C(=O)Nc4ccc(C)cc4C)c(-c4ccccc4Cl)c3c2N)cc1,inactive
8,COc1ccc(CN(C)C(C)C(=O)N(C)CC(=O)Nc2ccc(C)cc2)cc1F (centres undefined),inactive
9,COc1cc(-c2nc3ccccn3c2/N=C/c2cccc(OC)c2O)ccc1O,inactive
10,O=Cc1ccc(N2N=C(c3ccccc3)CC2c2ccccc2)cc1 (centres undefined),inactive
11,CC[n+]1c(/C=C2\SC(c3ccccc3C)=CN2C)sc2ccccc21,inactive
12,OCc1ccc(N=Nc2ccccc2)cc1,inactive
13,CCOC(=O)c1nc(S(C)(=O)=O)ncc1Cl,39.8 µM (active)
14,Cc1c(CC(=O)N2CCN(C(=O)C3COc4ccccc4O3)CC2)c(=O)oc2cc(O)c(Cl)cc12 (centres undefined),inactive
15,CC(=O)Nc1ccc(C2CC(c3ccc(Cl)cc3)=NN2c2ccccc2)cc1 (centres undefined),inactive
16,CCCCN(C)S(=O)(=O)c1ccc(C(=O)Nc2sc3c(c2C(N)=O)CC(C)(C)NC3(C)C)cc1,inactive
17,CCCCN(C)CCCNC(=O)C1CCN(c2nc3ccc(CC)cc3s2)CC1,28.2 µM (active)
18,O=C(CSc1nc(-c2ccccc2)[nH]c1-c1ccccc1)Nc1ccc2c(c1)OCCO2,39.8 µM (active)
19,NC(COCc1ccccc1)c1csc(NC(=O)Nc2cccc(C(F)(F)F)c2)n1 (centres undefined),39.8 µM (active)
20,CC(C)c1ccc(C(=O)N2CCN(c3cnn(C)c(=O)c3Cl)CC2)cc1,inactive
21,CN(CC(=O)Nc1ccccc1Cl)C(=O)COC(=O)c1nc(Cl)c(Cl)c(Cl)c1Cl,28.2 µM (active)
22,O=C(C1CCCCC1)N1CCC(O)(c2ccc(Cl)cc2)CC1,inactive
23,CCCc1nc2c(C)cc(Br)cn2c1Cc1ccc(C)cc1,20 µM (active)
24,Cc1ccc(Cn2cccc(-c3nc4ccccc4s3)c2=O)cc1,inactive
25,OCCCc1nc2n(n1)C(c1ccccc1Cl)C=C(c1cccs1)N2 (centres undefined),inactive
26,CCN1C/C(=C\c2cc(OC)c(OC)c(OC)c2)C2=NN(c3ccccc3)C(c3cc(OC)c(OC)c(OC)c3)C2C1 (centres undefined),inactive

row,SMILES,Potency
1,Cn1c(=O)[nH]c(=O)c2c1nc(N1CCCCCC1)n2Cc1cccc2ccccc12,44.7 µM (active)
2,NC(=O)c1cc(S(=O)(=O)N2CCCCC2)cs1,inactive
3,COC(=O)c1c(C)nc(C)c(C(=O)OC)c1-c1ccc(OC)cc1,inactive
4,CCOc1ccc(-c2cnc3ccccc3n2)cc1,inactive
5,Cc1ccccc1C(=O)NCCCNC(=O)c1ccco1,inactive
6,O=C(NC1CC1)c1cccc2c1C(=O)c1ccc(N3CCC(Cc4ccccc4)CC3)cc1S2(=O)=O,inactive
7,Cc1ccc(S(=O)(=O)/N=c2\ccc(Cl)cn2C(F)F)cc1,inactive
8,NNC(=O)C1CC1(c1ccccc1)c1ccccc1 (centres undefined),inactive
9,Cn1c(=O)c2c(nc(NCc3ccccc3)n2Cc2ccc(Cl)c(Cl)c2)n(C)c1=O,35.5 µM (active)
10,Cc1sc(NC(=O)c2ccccc2)c(C(c2ccc(Cl)cc2)N2CCN(CCO)CC2)c1C (centres undefined),28.2 µM (active)
11,COc1ccc(NC(=O)CSc2nnc3n2CCCCC3)cc1,inactive
12,Cc1ccn2c(Nc3ccccc3C)c(-c3ccc(N4CCOCC4)cc3)nc2c1,35.5 µM (active)
13,Cc1cc(Nc2cccc(O)c2)c2cccc(Br)c2n1,8.91 µM (active)
14,COc1cc2c(cc1OC)C1=C(C#N)CC/C(=N\S(=O)(=O)c3ccccc3)N1CC2,inactive
15,C/C(=N\Nc1nc2ccccc2[nH]1)c1ccc(Cl)s1,inactive
16,Cn1c(COc2ccc(C(=O)O)cc2)nc2ccccc21,inactive
17,Cc1cccc(-n2cnc3cc(C(=O)NCCN4CCOCC4)ccc32)c1,inactive
18,O=C(CN(c1cccc(C(F)(F)F)c1)S(=O)(=O)c1ccc(Cl)c([N+](=O)[O-])c1)NCc1ccccc1Cl,39.8 µM (active)
19,CCOC(=O)c1c(CC(C)C)csc1/N=C/C1C(=O)CCCC1=O,inactive
20,CN(c1ccccc1)S(=O)(=O)c1cc(C(=O)OCC(N)=O)ccc1Cl,inactive
21,C(=N\Nc1nc(-c2cccnc2)nc2ccccc12)/c1ccccc1,inactive
22,O=C(c1ccc(F)cc1)C1CCN(S(=O)(=O)c2ccccc2)CC1,inactive
23,CCOC(=O)c1c(NC(=O)c2ccc(S(=O)(=O)N3CCC(C)CC3)cc2)sc2c1CCN(CC)C2,inactive
24,CCOC(=O)c1c(NC(=O)C(C)Sc2cccc[n+]2[O-])sc2c1CCN(Cc1ccccc1)C2 (centres undefined),inactive
25,CC(C)(C)c1cc(C(=O)NNc2cccc(Cl)c2)n(Cc2ccccc2)n1,inactive
26,Cc1cc2nc(-c3ccco3)c(Cc3ccccc3C(F)(F)F)n2c(C)c1Br,39.8 µM (active)
